“And” between values parts separate entries of the source, which are not always exact repeats. Equal entries are not always repeated. Values without a mark were called inactive. Inconclusive results are not listed. Where a call stands in place of a potency, no number is given. The source made the active and inactive calls. Unless noted, the call rests on the fitted dose curve.
Columns and labels:
[1] = target: Bile acid receptor (Homo sapiens) (UniProt Q96RI1); test: qHTS assay for small molecule antagonists of farnesoid X receptor signaling (AID 588526); settings: HEK293T FXR-UAS-bla, beta-lactamase ratio, antagonist mode; series mostly up to 76.7 µM
Outline: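 Concentration-response titrations were fitted to the Hill equation for half-maximal inhibition and maximal response, with data normalised to 50 uM chenodeoxycholic acid and DMSO control wells. Cells: FXR-UAS-bla HEK293T, dialyzed FBS.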

[2] = target: Bile acid receptor (Homo sapiens) (UniProt Q96RI1); test: qHTS assay for small molecule agonists of farnesoid X receptor signaling (AID 588527); settings: HEK293T FXR-UAS-bla, beta-lactamase ratio, 16 h; hits give high values
Outline: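 Agonist-mode beta-lactamase reporter in GeneBLAzer FXR-UAS-bla HEK293T cells, titration up to 92 uM, 16 h exposure at 37 C, CCF4 fluorescence. Response scaled to DMSO (0%) and 100 uM chenodeoxycholic acid (100%), then Hill-fitted for EC50 and efficacy.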

[3] = qHTS assay to identify small molecules that stimulate interleukin-8 (IL-8) secretion (AID 651758; active means well fitted activation curve with a large enough effect in the signal ratio; the % refers to the signal ratio); settings: HTRF ratio (665/615); series mostly up to 92.2 µM
Outline: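 THP-1, 2000 cells/well; cpd 16 h, 37 C; add cryptate + XL665 anti-IL-8 Abs; RT 1-3 h; TR-FRET read.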

[4] = target: Cytochrome P450 3A4 (Homo sapiens) (UniProt P08684); test: qHTS Assay for Activators of Cytochrome P450 3A4 (AID 885; active means well fitted curve in the direction sought with a large enough effect; an effect the other way counts as inactive or inconclusive; further: nearly all actives have a fitted effect of over 65% in size); settings: recombinant CYP3A4, Luciferin-PPXE luminescence, 60 min; series mostly up to 57.1 µM
Outline: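 Signal was normalized against complete inhibition by 57 uM ketoconazole. The reaction used 20nM CYP3A4 with 25uM Luciferin-PPXE, 10-min compound preincubation and a 60-min NADPH-supported step at RT.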

[5] = Confirmation and Secondary Assay for Modulators of Hemoglobin Beta Chain Splicing at IVS2 654 locus (AID 910; active means well fitted curve in the direction sought with a large enough effect; an effect the other way counts as inactive or inconclusive;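 further: per-well total GFP intensity by laser scanning cytometry after 2-day treatment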); settings: HeLa EGFP-654 splicing reporter, GFP fluorescence, 48 h; series mostly up to 38.3 µM
Outline: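 HeLa cells stably carrying EGFP interrupted by mutant beta-globin IVS2-654 intron (CMV-driven) were treated with compound for 2 days at 37C; corrected splicing was scored as total peak GFP intensity per well (488 nm excitation, 500-520 nm emission).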

[6] = Confirmation and Secondary Assay for Modulators of Hemoglobin Beta Chain Splicing at IVS2 705 locus (AID 930; active means well fitted curve in the direction sought with a large enough effect; an effect the other way counts as inactive or inconclusive;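 further: HeLa cells stably expressing the EGFP-705 splicing reporter; GFP fluorescence per well restored by corrected splicing of the IVS2-705 intron in EGFP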); settings: HeLa EGFP-705 splicing reporter, GFP fluorescence, 48 h; series mostly up to 38.3 µM
Outline: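 HeLa EGFP-705 reporter; 500 cells/well, o/n 37C 5% CO2; cpd 2 d; 488 ex/500-520 em laser scan; total peak GFP intensity/well. Ref: 500 nM […] antisense PNA.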

[7] = target: Androgen receptor (Homo sapiens) (UniProt P10275); test: qHTS assay for small molecule agonists of androgen receptor signaling (AID 588515; active means well fitted curve in the direction sought with a large enough effect in the signal ratio, with a control signal flat; the % refers to the signal ratio); settings: AR-UAS-bla HEK293, beta-lactamase ratio, agonist 16 h; hits give high values
Outline: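 EC50 and efficacy came from Hill fits of titrations (up to 92 uM) normalized to 30 nM R1881 as 100% and DMSO as 0%. Compound exposure was 16 h at 37 C on AR-UAS-bla HEK293 cells, with a 405/460/530 nm CCF4 fluorescence read.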

[8] = target: Androgen receptor (Homo sapiens) (UniProt P10275); test: qHTS assay for small molecule antagonists of androgen receptor signaling (AID 588516; active means well fitted curve in the direction sought with a large enough effect in the signal ratio, with a control signal flat, not every such curve was filed as active; the % refers to the signal ratio); settings: AR-UAS-bla HEK293, beta-lactamase ratio, antagonist mode, 16 h; series mostly up to 76.8 µM
Outline: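 Antagonist-mode qHTS: inhibition of R1881 (10 nM)-driven beta-lactamase expression in GripTite HEK 293 cells is measured after 16 h; values are Hill-derived IC50s normalized between R1881 and DMSO wells.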

Sequence of Bile acid receptor (Homo sapiens) (Q96RI1 whole entry, looked up): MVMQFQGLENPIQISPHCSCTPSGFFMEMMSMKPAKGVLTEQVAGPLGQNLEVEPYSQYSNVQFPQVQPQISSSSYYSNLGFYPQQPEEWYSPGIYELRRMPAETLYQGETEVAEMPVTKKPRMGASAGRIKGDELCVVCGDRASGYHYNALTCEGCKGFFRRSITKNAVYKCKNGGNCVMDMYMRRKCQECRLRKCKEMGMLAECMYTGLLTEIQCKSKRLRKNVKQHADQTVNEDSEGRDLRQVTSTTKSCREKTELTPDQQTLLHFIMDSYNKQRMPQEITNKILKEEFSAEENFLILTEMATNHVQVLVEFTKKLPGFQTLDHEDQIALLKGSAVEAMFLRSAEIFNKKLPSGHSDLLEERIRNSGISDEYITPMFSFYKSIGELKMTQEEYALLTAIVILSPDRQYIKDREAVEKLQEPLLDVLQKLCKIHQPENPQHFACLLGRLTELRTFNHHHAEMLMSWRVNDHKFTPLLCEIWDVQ
Sequence of Androgen receptor (Homo sapiens) (P10275 whole entry, looked up): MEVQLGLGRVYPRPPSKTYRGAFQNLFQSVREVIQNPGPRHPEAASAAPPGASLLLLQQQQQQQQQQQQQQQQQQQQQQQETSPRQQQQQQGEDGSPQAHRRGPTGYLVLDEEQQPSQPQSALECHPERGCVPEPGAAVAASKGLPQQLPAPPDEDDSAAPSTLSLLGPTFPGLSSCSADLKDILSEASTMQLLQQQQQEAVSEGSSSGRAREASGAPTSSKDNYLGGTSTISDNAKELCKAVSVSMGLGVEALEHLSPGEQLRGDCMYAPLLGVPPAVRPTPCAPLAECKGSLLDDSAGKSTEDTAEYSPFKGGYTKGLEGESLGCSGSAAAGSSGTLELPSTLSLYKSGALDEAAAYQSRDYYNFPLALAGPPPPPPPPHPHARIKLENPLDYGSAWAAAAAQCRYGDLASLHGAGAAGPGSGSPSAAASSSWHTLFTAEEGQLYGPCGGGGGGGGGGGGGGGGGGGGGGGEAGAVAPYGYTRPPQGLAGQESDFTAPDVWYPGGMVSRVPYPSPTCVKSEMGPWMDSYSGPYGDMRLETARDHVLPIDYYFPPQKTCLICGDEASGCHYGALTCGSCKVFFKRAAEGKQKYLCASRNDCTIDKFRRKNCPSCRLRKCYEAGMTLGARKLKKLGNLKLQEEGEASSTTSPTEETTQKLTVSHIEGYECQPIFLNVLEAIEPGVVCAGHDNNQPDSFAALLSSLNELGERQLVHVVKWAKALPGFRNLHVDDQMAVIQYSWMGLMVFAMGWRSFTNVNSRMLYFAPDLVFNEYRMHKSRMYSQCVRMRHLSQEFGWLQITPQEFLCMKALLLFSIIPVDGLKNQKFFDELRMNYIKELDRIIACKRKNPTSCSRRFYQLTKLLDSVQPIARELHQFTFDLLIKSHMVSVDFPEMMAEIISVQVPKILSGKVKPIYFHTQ
Sequence of Cytochrome P450 3A4 (Homo sapiens) (P08684 whole entry, looked up): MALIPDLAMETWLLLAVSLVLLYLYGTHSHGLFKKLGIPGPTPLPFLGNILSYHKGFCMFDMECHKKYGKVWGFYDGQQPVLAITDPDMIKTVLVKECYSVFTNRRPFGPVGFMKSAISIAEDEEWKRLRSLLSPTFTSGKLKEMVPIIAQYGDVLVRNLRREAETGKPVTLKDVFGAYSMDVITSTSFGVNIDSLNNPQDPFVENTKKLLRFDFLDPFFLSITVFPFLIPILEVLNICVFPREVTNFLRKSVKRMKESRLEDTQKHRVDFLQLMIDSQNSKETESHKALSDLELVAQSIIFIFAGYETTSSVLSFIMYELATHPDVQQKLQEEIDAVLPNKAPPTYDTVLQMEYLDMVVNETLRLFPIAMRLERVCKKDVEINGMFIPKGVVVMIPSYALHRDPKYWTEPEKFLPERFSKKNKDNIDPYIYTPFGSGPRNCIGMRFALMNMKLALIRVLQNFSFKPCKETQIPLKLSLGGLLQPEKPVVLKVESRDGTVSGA

C=CCOCC1CO1 (stereo unspecified)
outcome [1]: inactive
activation [2]: -2.32%

CCC(Cl)[N+](=O)[O-] (stereo unspecified)
outcome [1]: inactive
activation [2]: -1.12%
Potency [3]: inactive

C=CC(=O)OCC(C)C
Potency [3]: inactive

CCCBr
outcome [1]: inactive
activation [2]: -1.67%
Potency [3]: inactive

Nc1ccc(Cc2ccc(N)cc2)cc1
Potency [4]: inactive
outcome [1]: inactive
activation [2]: -2.78% and 3.63%

Nc1cccc2ccccc12
Potency [4]: inactive
Potency [3]: inactive

CC(C#N)CCC#N (stereo unspecified)
Potency [3]: inactive

CCOC(=O)CC(SP(=O)(OC)OC)C(=O)OCC (stereo unspecified)
Potency [4]: inactive
outcome [1]: inactive
activation [2]: -1.01% and 1.76%

Cc1ccc(N)c(C)c1
outcome [1]: inactive
activation [2]: 3.12%

OCCBr
outcome [1]: inactive
activation [2]: -2.65%

CC(C)[C@]12CC(=O)[C@H](C)[C@H]1C2
outcome [1]: inactive
activation [2]: -2.27% and 5.04%

COC(=O)Nc1cccc(OC(=O)Nc2cccc(C)c2)c1
Potency [4]: inactive
activation [2]: 0.654%

CCCCOCC1CO1 (stereo unspecified)
outcome [1]: inactive
activation [2]: -3.01%

OCC(Cl)CCl (stereo unspecified)
Potency [3]: inactive

Oc1cc(Cl)ccc1Cl
Potency [4]: inactive
Potency [3]: inactive

CCC#N
outcome [1]: inactive
activation [2]: -0.411%

NNC(N)=S
outcome [1]: inactive
activation [2]: -2.79%
Potency [3]: inactive

ClC(Cl)C(Cl)Cl
outcome [1]: inactive
activation [2]: -2.53%

OC[P+](CO)(CO)CO
Potency [3]: inactive

C1CC2OC2CC1C1CO1 (stereo unspecified)
outcome [1]: inactive
activation [2]: -0.198%
Potency [3]: inactive

c1ccc(C2CO2)cc1 (stereo unspecified)
Potency [3]: inactive

Cc1ccc(N)cc1C
outcome [1]: inactive
activation [2]: 1.96%

Cc1coc2c1CCC(C)C2 (stereo unspecified)
Potency [3]: inactive

Cc1cccc(C)c1N
outcome [1]: inactive
activation [2]: -1.75%

C=C(Cl)CCl
Potency [3]: inactive

CC(Cl)(Cl)Cl
Potency [3]: inactive

CC(C)Br
outcome [1]: inactive
activation [2]: -0.0522%
Potency [3]: inactive

Cc1ccc2c(C)cccc2c1
Potency [3]: inactive

COc1c(C(C)(C)C)cc([N+](=O)[O-])c(C)c1[N+](=O)[O-]
Potency [3]: inactive

Nc1ccc(-c2ccccc2)cc1
Potency [4]: inactive

CCCN(CCC)c1c([N+](=O)[O-])cc(C(F)(F)F)cc1[N+](=O)[O-]
Potency [4]: inactive
outcome [5]: inactive
outcome [6]: inactive
activation [7]: -14.6% and 7.28%
outcome [8]: inactive
outcome [1]: inactive
activation [2]: 1.13%

Clc1ccc(C(Cl)(Cl)Cl)c(Cl)c1
Potency [4]: inactive

O=[N+]([O-])c1cccc(O)c1
outcome [1]: inactive
activation [2]: -2.84%
Potency [3]: inactive

[O-][Cl+2]([O-])O
activation [2]: -2.85%

FC(Cl)(Cl)Cl
activation [7]: 5.32%
outcome [8]: inactive
outcome [1]: inactive
activation [2]: -3.19%

Cc1ccc(N)c(N)c1
Potency [4]: inactive

BrCC(Br)C1CCC(Br)C(Br)C1 (stereo unspecified)
activation [7]: 1.31%
outcome [8]: inactive

C=CCCC#N
outcome [1]: inactive
activation [2]: -0.315%

Cc1cc(-c2ccc(N)c(C)c2)ccc1N
Potency [4]: inactive

CC(C)(C)C(O)(CCc1ccc(Cl)cc1)Cn1cncn1 (stereo unspecified)
Potency [4]: inactive

C=CC=O
Potency [3]: inactive

CN(C)N=O
outcome [1]: inactive
activation [2]: -0.99%

ClCCBr
Potency [3]: inactive

COc1cc(-c2ccc(N)c(OC)c2)ccc1N
Potency [4]: inactive

O=[N+]([O-])c1cc(Cl)c(Cl)cc1Cl
Potency [3]: inactive

[N-]=[N+]=[N-]
activation [7]: -1.14%
outcome [8]: inactive

CCN(CC)N=O
activation [2]: -2.25%

O=NN1CCCCC1
activation [7]: 6.11%
outcome [8]: inactive
Potency [3]: inactive

CSSC
Potency [3]: inactive

Nc1cccc(Cl)c1
outcome [1]: inactive
activation [2]: -2.3%

O=C(O)C(Cl)Br (stereo unspecified)
outcome [1]: inactive
activation [2]: -0.167%

CC12CC1(C)C(=O)N(c1cc(Cl)cc(Cl)c1)C2=O (stereo unspecified)
activation [7]: -2.56% and 15.9%

O=Cc1ccc2c(c1)OCO2
outcome [1]: inactive
activation [2]: 0.344%
Potency [3]: inactive

CC1CC(=O)O1 (stereo unspecified)
outcome [1]: inactive
activation [2]: -1.6%

c1ccc(Nc2ccc(Nc3ccccc3)cc2)cc1
activation [2]: -1.54%

CC(C)CC(C)N (stereo unspecified)
Potency [3]: inactive

Oc1ccc(Cl)c(Cl)c1Cl
Potency [4]: inactive
outcome [1]: inactive
activation [2]: 0.826%
Potency [3]: inactive

CC(C)C#N
Potency [3]: inactive

CCC[N+](=O)[O-]
outcome [1]: inactive
activation [2]: 2.98%

CC(C)(OOC(C)(C)c1ccccc1)c1ccccc1
activation [7]: 9.96%
outcome [8]: inactive
outcome [1]: inactive
activation [2]: 3.57% and 3.43%

Nc1ccc(Cl)c(Cl)c1
Potency [4]: inactive
Potency [3]: inactive

CCCCC(=O)Cl
outcome [1]: inactive
activation [2]: 3.38%

N#CCBr
outcome [1]: inactive
activation [2]: -0.961%

OCCOCCO
activation [2]: -2.87%
Potency [3]: inactive

O=S(=O)(Cl)c1ccccc1
outcome [1]: inactive
activation [2]: 1.82%

COc1ccc(C=O)cc1
Potency [3]: inactive

Cc1ccc(N)cc1N
outcome [1]: inactive
activation [2]: 0.164% and -1.15%

O=C(Cc1ccccc1)OCc1ccccc1
outcome [1]: inactive
activation [2]: -3.22%
Potency [3]: inactive

Clc1cc(Cl)c(Cl)c(Cl)c1
Potency [3]: inactive

Cc1cc(Cl)ccc1O
outcome [1]: inactive
activation [2]: -2.04%
Potency [3]: inactive

CCOP(=S)(OCC)Oc1nc(Cl)c(Cl)cc1Cl
Potency [4]: inactive
outcome [5]: inactive
outcome [6]: inactive
activation [7]: 5.31% and -6.07%
outcome [8]: inactive
outcome [1]: inactive
activation [2]: -1.55% [middle of 4 runs]

Nc1ccc([N+](=O)[O-])cc1[N+](=O)[O-]
activation [7]: -5.64%
Potency [3]: inactive

CN(C)C(=O)Cl
Potency [3]: inactive

C=CCc1cc(OC)c2c(c1)OCO2
Potency [4]: inactive

OCCCCO
outcome [1]: inactive
activation [2]: -2.93%

CCOP(=S)(OCC)SCCSCC
Potency [4]: inactive

Clc1cccc2ccccc12
Potency [3]: inactive

N#CC(O)c1ccccc1 (stereo unspecified)
outcome [1]: inactive
activation [2]: -0.559%
Potency [3]: inactive

CN(C)C(=O)Nc1cccc(C(F)(F)F)c1
Potency [3]: inactive

Cc1ccc2c(c1N)C(=O)c1ccccc1C2=O
Potency [4]: inactive
outcome [1]: inactive
activation [2]: -0.569% and 1.06%

ClP(Cl)(Cl)(Cl)Cl
outcome [1]: inactive
activation [2]: -2.17%

C=COC(C)=O
Potency [3]: inactive

Cc1ccc(N=C=O)cc1N=C=O
Potency [4]: inactive
